# Compound activity from PubChem BioAssay.
# AmpC inh detg: AmpC beta-lactamase inhibition with detergent present; AmpC hydrolysis of nitrocefin, absorbance 480 nm, 0.01% Triton; Potency, µM (titrated, usually from 114 µM), most hits filed as inhibitors; 0.041% of 370,000 active; note: nearly all actives have a fitted effect of over 25% in size
# Target sequence (P00811 whole entry, looked up): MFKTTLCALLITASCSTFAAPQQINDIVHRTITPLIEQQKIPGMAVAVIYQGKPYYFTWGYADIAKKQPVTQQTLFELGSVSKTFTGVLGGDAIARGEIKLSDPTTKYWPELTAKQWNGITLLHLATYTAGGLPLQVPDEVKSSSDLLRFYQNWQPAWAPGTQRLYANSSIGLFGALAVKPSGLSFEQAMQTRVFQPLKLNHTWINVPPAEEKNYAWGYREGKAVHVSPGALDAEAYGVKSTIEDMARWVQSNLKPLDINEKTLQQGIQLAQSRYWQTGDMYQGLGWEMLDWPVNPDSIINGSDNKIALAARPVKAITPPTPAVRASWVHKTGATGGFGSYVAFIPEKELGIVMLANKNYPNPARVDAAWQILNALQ
#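 20 mM phosphate pH 7.0 + 0.01% (detergent screen) or 0.0001% Triton X-100; 5.3 nM AmpC reagent; cpd preinc 15 min RT; nitrocefin (800 uM stock) to start; A480 q20 s × 4 min; Activity was normalised to no-enzyme and no-compound control wells.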
# AmpC inh no detg: AmpC beta-lactamase inhibition without detergent; AmpC nitrocefin hydrolysis, absorbance 480 nm, 0.0001% Triton; Potency, µM (doses to about 57.1 µM), usual class: inhibitors; 0.52% of 330,000 active; AID 485341; note: nearly all actives have a fitted effect of over 20% in size
#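 AmpC (5.3 nM in the dispensed reagent) in 20 mM phosphate pH 7.0 with 0.01% (detergent screen) or 0.0001% Triton X-100 was preincubated with compounds for 15 min at room temperature. Nitrocefin was then added from an 800 uM solution, and hydrolysis was followed at 480 nm.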
# Numbers stand for hits; . = inactive; ? = inconclusive; / = not tested or not shown; [ ] = remark or other dose. The sample as a whole holds a higher share of hits than the screen did. Calls come from the whole dose curve; as a rule, active = well fitted curve in the direction sought with a large enough effect; inconclusive = small, poorly fitted or top-dose-only effect, or another doubt; inactive = no such curve, though single readings can be large; an effect the other way counts as inactive or inconclusive.
SMILES,AmpC inh detg,AmpC inh no detg
CCN1C(=O)c2ccccc2S(=O)(=O)c2ccc(C(=O)NCc3ccccc3Cl)cc21,.,/
COc1ccc(-c2nnc(SCC(=O)N(C)Cc3ccccc3)o2)cc1OC,.,/
CCOC(=O)c1c(-c2ccc(C)o2)csc1NC(=O)CSc1nnnn1-c1ccccc1,.,11µM
COc1ccc(NC(=O)COC(=O)CNS(=O)(=O)c2ccccc2)cc1OC,.,.
Cc1ccc(-c2noc(CNC(=O)c3ccc(Br)o3)n2)cc1,.,/
CCN(CC)S(=O)(=O)c1ccc(C(=O)N2CC(=O)Nc3ccc(F)cc3C2c2ccccc2)cc1 (stereo not given),.,/
O=C(O)Cc1sc(Nc2cccc3ccccc23)nc1-c1ccc(Cl)cc1,.,7.9µM
O=c1nc(Nc2ccccc2)oc2ccccc12,.,.
CCN1CCN(C(=O)C2CCN(C(=O)Nc3ccccc3)CC2)CC1,.,.
CCCSCCCNC(=O)CN1C(=O)CCn2nc(-c3cn(C)c4ccccc34)cc21,.,/
N#Cc1ccc2c(c1)C[C@]1(c3ccsc3)Oc3c(c(=O)oc4ccccc34)C2O1,.[22.9 µM],5µM
Cc1nnc(SCC(=O)Nc2ccc(N(C)C)cc2)[nH]c1=O,.,/
COc1ccc2c3c(c(=O)oc2c1)C1O[C@](c2ccsc2)(Cc2cc(C#N)ccc21)O3,?,5µM
CCCc1cc(=O)oc2cc(OCC(=O)Nc3ccc(S(N)(=O)=O)cc3)ccc12,56µM,28µM
COc1ccc(CNC(=O)c2cc3c(-c4ccccc4F)nn(C)c3s2)cc1,.,/
COc1cc(NC(=O)c2cc3nc(-c4ccc(C)cc4)cc(C(F)(F)F)n3n2)cc(OC)c1OC,.,/
COc1ccc(/C=C\c2onc(C)c2S(=O)(=O)N2CCC(C(=O)Nc3ccc(F)cc3F)CC2)cc1,.,/
CCCc1cc(=O)oc2cc(OCC(=O)NCc3cccs3)ccc12,.,.
COc1cc(CN(C(=O)COc2ccc(Br)cc2)c2ccccn2)cc(OC)c1OC,.,/
COc1ccc([C@]23Cc4cc(C#N)ccc4C(O2)c2c(cc(-c4ccccc4)oc2=O)O3)cc1,.[22.9 µM],?
C#CCn1c(S(=O)(=O)Cc2ccccc2Cl)nc(-c2ccccc2)c1-c1ccccc1,.,4.5µM
N#CC1=C(N)SC(N)=C(C#N)C1c1ccc(C(F)(F)F)cc1,.,.
Cc1cc(NC(=O)C2CCCN(S(=O)(=O)c3cn(C)cn3)C2)ccc1Br (stereo not given),.,/
Cc1ccn2c(C(=O)CSc3ccc(Cl)cc3)c(C)nc2c1,.,0.32µM
N#CC1=C(N)Nc2nc3ccccc3n2C1c1ccc(Cl)cc1 (stereo not given),?,12.6µM
SMILES,AmpC inh detg,AmpC inh no detg
CC1CN(C(=O)N2CCC(C(=O)NCCCc3ccccc3)CC2)c2cc(Cl)ccc2O1 (stereo not given),.,/
CCOC(=O)C1=C(c2ccccc2)N=c2s/c(=C\c3cc(OC)c(OC)c(OC)c3)c(=O)n2C1c1cccs1 (stereo not given),.,.
Cc1ccc(CN2C(=O)SC(Nc3ccc(Cl)cc3)C2=O)cc1 (stereo not given),.,/
NNC(=O)c1ccc2[nH]c3c(c2c1)CCCC3,.,25µM
CC1CCN(C(=O)C(Cc2ccccc2)n2cccc2)CC1 (stereo not given),?,10µM
COc1ccc(N2CCN(C(CNC(=O)C(=O)NCCc3ccccc3)c3cccnc3)CC2)cc1 (stereo not given),.,/
CC(=O)C1=C(c2ccc(Cl)c(Cl)c2)N(C(C)=O)n2cnnc2S1,.,/
O=C(C1CCC1)N1CCc2cc(S(=O)(=O)NCCc3ccccc3)ccc21,.,/
O=C1/C(=C\c2cc([N+](=O)[O-])ccc2O)SC(=S)N1Cc1ccc(Cl)cc1,.,3.55µM
CCOC(=O)c1c(/N=C/N(C)C)sc(/C=N/Nc2ccccc2)c1-c1ccccc1Cl,.,.
Cc1cccc(NC(=O)CSc2nc(C)cc(C)c2C(=O)Nc2ccc(Cl)cc2)c1,.,/
O=C(NC(=S)Nc1cc(C(F)(F)F)ccc1Cl)c1ccccc1,.,.
COc1ccc2c(CC(=O)OCC(=O)Nc3ccc(C)cc3)coc2c1,.,.
COc1cccc(N2CC(NC(=O)COc3ccc4ccccc4c3)CC2=O)c1 (stereo not given),.,/
CCOC(=O)/C=C/C(=O)Nc1ccc(S(=O)(=O)N2CCCCCC2)cc1,.,.
Cc1cc(C)cc(NC(=O)N2CCC(CN3CCc4ccccc4C3)CC2)c1,.,/
O=C(NCc1ccco1)/C(=C/c1cccc(C(F)(F)F)c1)c1nc2ccccc2[nH]1,?,.
CCOC(=O)c1c(NC(=O)C(C)OC(=O)C2=COCCO2)sc2c1CCCC2 (stereo not given),.,.
O=C(COC(=O)C12CC3CC(CC(C3)C1)C2)Nc1nc2c(F)c(F)c(F)cc2s1,.,10µM
CCOC(=O)c1c(NC(=O)C(C)OC(=O)c2ccc(NC(=O)CC#N)cc2)sc2c1CCCC2 (stereo not given),.,28µM
Oc1cc(Nc2ccc(N3CCCCC3)cc2)cc2cccnc12,.,.
O=C(CSc1nc(-c2ccccc2)[nH]c1-c1ccccc1)Nc1ccc2c(c1)OCO2,.,/
O=[N+]([O-])c1ccc(/C=N/NC(=S)Nc2ccc(Cl)cc2Cl)s1,.,14µM
COC(=O)c1ccc2c(c1)N(CC(=O)Nc1cccc(C(F)(F)F)c1)C(=O)c1ccccc1S2,.,/
CCOc1ccc(-c2nc(Cn3c(=O)cc(-c4ccccc4)c4c(C)nn(C)c43)c(C)o2)cc1OC,.,/
SMILES,AmpC inh detg,AmpC inh no detg
COc1ccc(CNC(=O)CCc2c(C)nn(-c3ccc(N4CCCCC4)nn3)c2C)c(OC)c1,.,/
COc1ccccc1NC(=O)c1nn(-c2ccc(Cl)cc2)ccc1=O,.,.
CC(=O)OC1c2ccccc2C(=O)N1c1ccccc1C (stereo not given),.,.
CCC(C)NC(=O)C1CCN(C(=O)c2ccc(-n3ccc4ccccc43)s2)CC1 (stereo not given),.,/
Cc1cc(C)c2sc(NNC(=O)c3ccc(S(=O)(=O)N4CCc5ccccc5C4)cc3)nc2c1,.,3.55µM
NC(=O)CC1(CC(=O)O)CCCCC1,71µM,.
CS(=O)c1ccccc1COC(=O)Nc1ccc(Cl)cc1 (stereo not given),.,6.31µM
COc1ccc(OCC(=O)NNc2nc3ccccc3s2)cc1,.,10µM
Cc1cc2c(c(=O)o1)C1O[C@](c3ccsc3)(Cc3cc(C#N)ccc31)O2,?,.[11.4 µM]
COc1cccc2cc(C(=O)CS(=O)(=O)c3ccc(C(C)(C)C)cc3)c(=O)oc12,.,17.8µM
N#CC1=C(N)OC2=C(CC/C2=C\c2ccc(F)cc2)C1c1ccc(F)cc1 (stereo not given),.,.
Cc1ccc(C(=O)c2oc3ccccc3c2NC(=O)Cc2coc3cc(C)ccc23)cc1,.,/
CC1CC(C)CN(C(=O)C(Cc2ccccc2)n2cccc2)C1 (stereo not given),.,.
CCOC(=O)N1CCN(C(=O)CS(=O)(=O)c2cn(Cc3ccccc3Cl)c3ccccc23)CC1,?,4µM
Cc1cc(C)n(CCc2nc3c4ccccc4nc(N4CCN(c5ccccc5)CC4)n3n2)n1,.,/
O=[N+]([O-])c1ccc(O)c(/C=N/NC(=S)Nc2ccc(Cl)cc2Cl)c1,.,.
Cc1cc(O)c2c(c1O)C(=O)[C@]13C(=C2O)C(=O)[C@@H]2[C@@H](O)[C@H]1[C@@H]1[C@H](O)[C@H]3C(=O)C3=C(O)c4c(O)cc(C)c(O)c4C(=O)[C@]312,/,28µM
COc1ccc(/C=N\NC(=O)c2ccc(F)cc2)cc1COc1ccccc1C(N)=O,.,.
COc1ccc(NC(=O)Cn2cc(C(=O)C3CC3)c3ccccc32)cc1,.,.
